According to PubChem BioAssay (NCI):
The panel holds about 83,000 compounds, 20% with a hit somewhere; the sample as a whole holds those more often.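 How to read the values: 0–100, growth inhibition (40 = 60% inhibited); 0, no net growth; -100 to 0, cell death (-40 = 40% of starting cells died; -100 = all dead).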 Values without a mark were called inactive. Active and inactive are the calls of the source. How the source made its calls: active means growth percent below 10; inactive means the rest.

Legend:
Experiment in all cases: NCI-60 one-dose screen, 48 h (100 = growth as untreated, 0 = no growth, -100 = all killed)
Conditions in all cases: 10 µM unless noted
SK-MEL-2 melanoma = system: SK-MEL-2 melanoma
EKVX NSCLC = system: EKVX NSCLC
SN12C renal = system: SN12C renal
UO-31 renal = system: UO-31 renal
TK-10 renal = system: TK-10 renal
ACHN renal = system: ACHN renal
CAKI-1 renal = system: CAKI-1 renal
A498 renal = system: A498 renal
CCRF-CEM leukemia = system: CCRF-CEM leukemia
MOLT-4 leukemia = system: MOLT-4 leukemia

| Compound | growth (SK-MEL-2 melanoma) | growth (EKVX NSCLC) | growth (SN12C renal) | growth (UO-31 renal) | growth (TK-10 renal) | growth (ACHN renal) | growth (CAKI-1 renal) | growth (A498 renal) | growth (CCRF-CEM leukemia) | growth (MOLT-4 leukemia) |
| --- | --- | --- | --- | --- | --- | --- | --- | --- | --- | --- |
| N#Cc1c(-c2ccccc2)nc(SCC2CO2)nc1N1CCOCC1 (stereo not given) | 66.9% | 78.4% | 69.9% | 29.5% | 68.6% | 59.2% | 38.6% | -15.2% (active) | 96.6% | 68.6% |
| N#Cc1c(NC(=O)c2cccc(C(F)(F)F)c2)sc2c1CCC(=O)C2 | -0.134% (active) | 14.7% | 4.55% (active) | -100% (active) | -5.21% (active) | -93.8% (active) | -85.3% (active) | 94.6% | 6.89% (active) | 3.86% (active) |
| CCCCCCN(CCCCCC)CC(O)c1cccc2ccc(Cl)cc12 (stereo not given) | 46.6% | 77.2% | 72.8% | 47.9% | 79.2% | 50.8% | 25.3% | 67.3% | 67.6% | 37.8% |
| C=C1C(=O)O[C@H]2[C@H]1CC/C(COC(=O)/C=C\C(=O)NCc1ccc(Cn3c(=O)sn(-c4ccc(OC)cc4)c3=O)cc1)=C\CC[C@@]1(C)O[C@@H]21 | -54.2% (active) | -82.9% (active) | -96.4% (active) | -100% (active) | -75.4% (active) | -98.8% (active) | -66.1% (active) | 7.18% (active) | -11.4% (active) | -26.4% (active) |
| CCCCCCCCN(CCCCCCCC)C(=N)c1ccnc2ccccc12 | -44.2% (active) | -63.4% (active) | -57.8% (active) | -89.1% (active) | -16.4% (active) | -89.3% (active) | -86.1% (active) | -95.7% (active) | -42.2% (active) | -41.4% (active) |
| COc1ccc(N(C)c2nc(Cl)nc3cnn(C)c23)cc1 | 22.2% | 46.1% | 27.8% | 34% | 50.9% | 23.9% | 22.9% | -9.16% (active) | 13% | 14.9% |
| CN1CCN(C2=C(Cl)C(=O)c3ccccc3C2=O)CC1 | 45.8% | 89.3% | 79.1% | 75.4% | 93.5% | 82.9% | 77% | 88.6% | 75.5% | 79.7% |
| C[C@@H]1CC[C@@H]2[C@@H]1[C@H](OC(=O)/C=C/c1ccccc1)[C@]1(CCCOCCOCCOCCOC(=O)CCCC[C@@H]3SC[C@@H]4NC(=O)N[C@@H]43)C[C@@H](OC(=O)CO)[C@@]2(C)O1 | 108% | 101% | 106% | 83.1% | 99% | 102% | 91.5% | 97.1% | 98.2% | 97.9% |
| COc1ccc(CN2C(=O)/C(=C\c3cc(OC)c(OC)c(OC)c3)c3ccccc32)cc1 | -41% (active) | 5.9% (active) | 12.8% | 5.84% (active) | 25.2% | -59.5% (active) | -53.9% (active) | 52.7% | 5.62% (active) | 1.82% (active) |
| CC(C)c1ccc(C(=O)OC(=O)c2ccc(C(C)C)cc2)cc1 | 92.4% | 99.7% | 98.7% | 83.9% | 98.2% | 96% | 67.7% | 92.1% | 66.8% | 66.2% |
| COc1ccc2cc(-c3ccc(C(=O)NN)c(C)n3)ccc2c1 | 102% | 99.5% | 96.6% | 83.5% | 95.6% | 103% | 103% | 90.7% | 91.3% | 74% |
| COc1ccc(/C=C2\COc3ccc(O)c(O)c3C2=O)c(OC)c1 | 90.7% | 85.3% | 33% | 34.5% | 22.5% | 56.2% | 36.6% | 114% | 4.18% (active) | 7.29% (active) |
| CNC(=O)NCC1OC(n2cnc3c(NC(=O)Nc4ccccc4)ncnc32)C2OC(C)(C)OC12 (stereo not given) | 104% | 102% | 94.7% | 73.7% | 134% | 105% | 72.6% | 87.2% | 95.4% | 103% |
| O=C1c2ccccc2C2(c3ccc(O)cc3)c3ccccc3Oc3cccc1c32 (stereo not given) | 25.4% | 45.7% | 37.5% | 45.7% | 84.3% | 43.4% | 45.9% | 47.1% | 14.8% | 24.8% |
| Cc1cc(Cc2cc(C)cc(C(C)(C)C)c2O)c(O)c(C(C)(C)C)c1 | 68.8% | 26.5% | 28.1% | 43% | 52.8% | 34.3% | 31% | 90.2% | 28.5% | 29.1% |
| O=C(CCc1nc(-c2cccc(Cl)c2)no1)Nc1ccccn1 | 105% | 92.6% | 94.9% | 88.1% | 111% | 101% | 89.4% | 92.5% | 95% | 96.8% |
| Cc1nn(Cc2ccccc2)cc1C(=O)Nc1sc2c(c1C(N)=O)CCC(=O)C2 | 74.5% | 54.9% | 15.5% | 11.8% | 15.5% | 5.29% (active) | 5.49% (active) | 108% | 9.5% (active) | 16.5% |
| CCOC(=O)C(O)C(O)(c1ccccc1)c1ccccc1 (stereo not given) | 102% | 100% | 99% | 91.2% | 100% | 97.4% | 97% | 98.3% | 99.1% | 95.1% |
| c1ccc2[nH]c(SSc3nc4ncncc4[nH]3)nc2c1 | 57.2% | 67.5% | 42.3% | 31.6% | 30% | 32.2% | -46.4% (active) | 61.7% | 24.7% | 26% |
| CN(CCCCCCCCNc1ccnc2ccccc12)Cc1ccc(-c2ccc(-c3ccc(C#N)cc3)s2)cc1 | -63.9% (active) | -14.3% (active) | -78% (active) | -92.4% (active) | -50.1% (active) | -93.6% (active) | -86.5% (active) | 50.2% | -11.3% (active) | -32.9% (active) |
| Cc1nc(Nc2ccc(N)cc2)c2ccccc2n1 | 101% | 101% | 93.1% | 81.4% | 110% | 80.1% | 91.2% | 97.3% | 86.2% | 100% |
| C[C@]12CCC(=O)C[C@H]1CC[C@@H]1[C@@H]2CC[C@@]2(C)[C@H]1CC[C@]2(O)C(=O)CO | 106% | 107% | 101% | 91.6% | 131% | 96.7% | 106% | 97.1% | 105% | 107% |
| Cc1cc(C)on1 | 99.6% | 99.2% | 99.6% | 84.5% | 103% | 104% | 98.4% | 121% | 96% | 92.3% |
| C=CCO[C@H]1CO[C@H]2[C@@H]1OC[C@@H]2Oc1ccc(Nc2ccnc(Nc3ccc(O[C@H]4CO[C@H]5[C@@H]4OC[C@@H]5OCC=C)c(Cl)c3)n2)cc1Cl | 104% | -71% (active) | -95.5% (active) | -91.3% (active) | -54.4% (active) | 14.5% | -7.16% (active) | 95.6% | -9.75% (active) | -39.3% (active) |
| CCCCOc1nc2ccc(Cl)cc2cc1/C=C/C(=O)/C=C1/CC(c2cc3cc(Cl)ccc3nc2OCCCC)Nc2ccccc2N1 (stereo not given) | 102% | 78.6% | 91.8% | 77.4% | 113% | 92.7% | 81.9% | 102% | 101% | 100% |
| CN(C)CCn1cc(-c2ccc3c(Nc4ccc(CC(=O)Nc5cccc(F)c5)cc4)ncnc3c2)cn1 | 37.2% [30 µM] | -34.7% [30 µM] (active) | -91.4% [30 µM] (active) | -60% [30 µM] (active) | -58.5% [30 µM] (active) | -51.7% [30 µM] (active) | -15.8% [30 µM] (active) | 59.5% [30 µM] | -19.3% [30 µM] (active) | -30.6% [30 µM] (active) |
| c1ccc2c(c1)ncn2-c1nc2ccccc2n2c1nc1ccccc12 | 104% | 61.8% | 85.9% | 48% | 79.6% | 63.1% | 62.3% | 82.4% | 80.6% | 80.3% |
